Compound activity from PubChem.
FLuc modulator: counter-screen for miR-21 project: firefly luciferase inhibitors or activators; purified FLuc, Km substrates, luminescence inhibition; Potency, µM (highest dose often 57.5 µM), without a hit: at the top dose activity change, negative = inhibition, actives largely listed as inhibitors; AID 588342; 360,000 compounds, 6.9% hits; P08659;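 further: plate controls were vehicle for no effect and reference inhibitor for full effect; nearly all actives have a fitted effect of over 55% in size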
Target sequence (P08659 whole entry, looked up): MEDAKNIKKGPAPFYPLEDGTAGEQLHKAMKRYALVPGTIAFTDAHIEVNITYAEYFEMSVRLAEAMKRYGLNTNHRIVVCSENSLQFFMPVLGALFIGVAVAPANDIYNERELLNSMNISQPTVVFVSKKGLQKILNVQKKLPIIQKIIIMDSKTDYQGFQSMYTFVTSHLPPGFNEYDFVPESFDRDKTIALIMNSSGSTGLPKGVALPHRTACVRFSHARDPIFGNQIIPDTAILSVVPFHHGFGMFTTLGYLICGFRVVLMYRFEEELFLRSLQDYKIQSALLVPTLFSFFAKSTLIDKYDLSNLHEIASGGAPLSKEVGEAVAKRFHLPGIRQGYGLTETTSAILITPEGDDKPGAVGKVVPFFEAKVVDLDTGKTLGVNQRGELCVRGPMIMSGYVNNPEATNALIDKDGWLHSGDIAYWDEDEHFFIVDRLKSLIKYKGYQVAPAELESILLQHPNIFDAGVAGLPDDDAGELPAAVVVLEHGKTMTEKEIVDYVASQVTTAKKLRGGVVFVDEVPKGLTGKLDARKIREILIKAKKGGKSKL
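Purified P. pyralis luciferase (10nM final) with 10uM D-luciferin and 10uM ATP (Km levels) in 50mM Tris acetate pH 7.5, 10mM Mg acetate, 0.01% Tween-20, 0.05% BSA; qHTS 6-point titration, ~60 µM downward; luminescence read.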
ELG1 genotoxic: inducers of genotoxicity in HEK293T ELG1-luciferase cells; HEK293T ELG1-luciferase reporter, luminescence, 16 h; Potency, µM (top dose mostly 46 µM), for inactives: top-dose activity change, positive = activation, most hits filed as activators; 330,000 compounds, 1.3% hits; AID 504466; further: % of control where 0% means no effect; nearly all actives have a fitted effect of over 60% in size
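16 hr compound incubation (37 °C, 5% CO2) of HEK293T cells carrying luciferase-tagged ELG1; luciferase then measured by ONE-Glo luminescence after 30 min at RT.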
NPC1 promoter act: activates the NPC1 promoter; Huh7 NPC1 promoter luciferase reporter, 24 h; 320,000 compounds, 2.4% hits; AID 485313; Potency, µM (doses to about 9.22 µM), for inactives: at the highest dose activation, hits mostly activators; further: % of control where 0% means no effect; nearly all actives have a fitted effect of over 60% in size
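Readout is luciferase luminescence, reflecting NPC1 promoter activation in stably transfected Huh7 cells after 24 h compound exposure at 37 °C in reduced-serum medium with 10% FBS.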
SMN2 splice enh: enhancers of SMN2 splice variant expression; Potency, µM (titrated, usually from 46.1 µM), for inactives: at the highest dose activity change, positive = activation, hits mostly activators; HEK293 SMN2-luciferase splicing reporter, luminescence, 30-36 h; AID 1458; 210,000 compounds, 2.8% hits; further: % of control where 0% means no effect; nearly all actives have a fitted effect of over 55% in size
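qHTS luciferase splicing reporter: luminescence rises when SMN2 exon 7 is included in transfected HEK293 cells. Compound exposure lasted 30-36 h at 37C, with 4.5 mM final sodium butyrate as control, followed by a ONE-Glo read.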
Rab9 prom act: Rab9 promoter activation; 320,000 compounds, 2.8% hits; Potency, µM (highest dose often 9.22 µM), for inactives: at the highest dose activation, negative = inhibition, usual class: activators; Huh7 Rab9 promoter-luciferase reporter, luminescence, 24 h; AID 485297; further: % of control where 0% means no effect; nearly all actives have a fitted effect of over 60% in size
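Using Huh7 cells stably transfected with Rab9 promoter–luciferase, compounds were incubated 24 h at 37 °C, 5% CO2; luciferase luminescence was read 10 min after reagent addition.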
Starred values were filed as active, the others as inactive; [ ] = remark or other dose. Only some compounds are listed: those with a hit (about 7.5% of all), similar ones and a draw of the others. The call rests on the fitted dose curve; in most records, active means well fitted curve in the direction sought with a large enough effect; inconclusive means small, poorly fitted or top-dose-only effect, or another doubt; inactive means no such curve, though single readings can be large; an effect the other way counts as inactive or inconclusive. Potency means the concentration at half of the fitted maximal effect.

`CCN(CC)c1ccc(NC(=O)Nc2ccccc2)cc1` gave FLuc modulator 0.95µM*, ELG1 genotoxic 10µM*, NPC1 promoter act 0.89µM* and Rab9 prom act 3.2µM*.
Cc1cc(C)cc(NC(=O)CSc2ncc(S(=O)(=O)c3ccccc3)c(=O)[nH]2)c1 was read as FLuc modulator -6%, ELG1 genotoxic 1%, NPC1 promoter act 1%, SMN2 splice enh -4% and Rab9 prom act -4%.
For CCOc1ccc2ccccc2c1/C=N/NC(=O)c1ccc(C)nc1 the results were FLuc modulator 4.8µM*, ELG1 genotoxic 6%, NPC1 promoter act 0% and Rab9 prom act 3%.
Screening CC1CCN(CC(CS(=O)(=O)c2ccc([N+](=O)[O-])cc2)N2CCC(C)CC2)CC1 (stereo unspecified) returned FLuc modulator 0%, ELG1 genotoxic -9%, NPC1 promoter act -23% and Rab9 prom act -42%.
`CCOc1ccc(S(=O)(=O)N(CC)CC(=O)N2CCOCC2)cc1C` gave FLuc modulator 2%, ELG1 genotoxic -4%, NPC1 promoter act -4% and Rab9 prom act 3%.
CCOC(=O)Cc1csc(NC(=O)c2csc(C)c2)n1 was read as FLuc modulator inconclusive, ELG1 genotoxic inconclusive, NPC1 promoter act 11%, SMN2 splice enh -8% and Rab9 prom act 0%.
Screening Cc1cccc2c1-c1sc(C(=O)Nc3nccs3)cc1CO2 returned FLuc modulator 2.4µM*, ELG1 genotoxic inconclusive, NPC1 promoter act 2.5µM*, SMN2 splice enh inconclusive and Rab9 prom act 1.1µM*.
For COc1ccc(/C(N)=N/OC(=O)c2ccc(OC)c([N+](=O)[O-])c2)cc1OC the results were FLuc modulator -4%, ELG1 genotoxic 3%, NPC1 promoter act -5% and Rab9 prom act -5%.
Cc1ccccc1C(=O)N/N=C/c1ccncc1 was read as FLuc modulator inconclusive, ELG1 genotoxic 7%, NPC1 promoter act 13%, SMN2 splice enh -1% and Rab9 prom act 11%.
Screening O=C(NCCC1CCCCN1S(=O)(=O)c1cccs1)C(=O)NCc1ccccc1 (stereo unspecified) returned FLuc modulator 0%, ELG1 genotoxic -3%, NPC1 promoter act -6% and Rab9 prom act -3%.
COc1cccc(-c2cc(C(=O)NC3CCCCC3)no2)c1 was read as FLuc modulator 6µM*, ELG1 genotoxic inconclusive, NPC1 promoter act inconclusive and Rab9 prom act 3.2µM*.
For O=C(Nc1cccc(NC(=O)c2ccco2)c1)c1ccc([N+](=O)[O-])cc1 the results were FLuc modulator 3%, ELG1 genotoxic -2%, NPC1 promoter act -3% and Rab9 prom act -7%.
Screening O=C(CN1CC(c2ccccc2)CC1=O)OCc1ccccc1F (stereo unspecified) returned FLuc modulator 12µM*, ELG1 genotoxic 0%, NPC1 promoter act 7%, SMN2 splice enh inconclusive and Rab9 prom act 12%.
`Cc1sc2ncnc(OCc3nnc(-c4cccs4)o3)c2c1C` gave FLuc modulator -9%, ELG1 genotoxic 1%, NPC1 promoter act -1%, SMN2 splice enh -16% and Rab9 prom act -8%.
For O=C(CSC1=NCCS1)Nc1nc2ccccc2s1 the results were FLuc modulator 19µM*, ELG1 genotoxic 9%, NPC1 promoter act 29%, SMN2 splice enh 10% and Rab9 prom act inconclusive.
For CCOc1ccc(CNC(=O)c2ccc(NC(=O)C3=CSCCO3)cc2)cc1 the results were FLuc modulator -6%, ELG1 genotoxic 4%[9.26 µM], NPC1 promoter act 1% and Rab9 prom act 6%.
For CCOC(=O)CSc1nc2cc3c(cc2cc1C#N)OCCO3 the results were FLuc modulator inconclusive, ELG1 genotoxic 6.5µM*, NPC1 promoter act 2µM*, SMN2 splice enh 5.6µM* and Rab9 prom act inconclusive.
`O=C1CCN(c2ccc([N+](=O)[O-])cc2F)CC1` gave FLuc modulator 4%, ELG1 genotoxic -7%, NPC1 promoter act -1%, SMN2 splice enh -14% and Rab9 prom act 2%.
Screening CCOc1cccc(/C=N/NC(=O)c2cc(C3CC3)[nH]n2)c1O returned FLuc modulator 12µM*, ELG1 genotoxic inconclusive, NPC1 promoter act -43% and Rab9 prom act -37%.
For Cc1cc2nc(N3CCN(C(=O)c4cccs4)CC3)sc2cc1C the results were FLuc modulator inconclusive, ELG1 genotoxic 10%, NPC1 promoter act 4µM* and Rab9 prom act 2.8µM*.
